In all, about 340,000 compounds went through this assay and about 1,000 (0.29%) were called active. Cut-off read from the data, not from the text of the source: inconclusive = inhibition above about 29% without an active follow-up result; inactive = below that. Not all results are given here. Results with a measured potency or affinity are listed apart.
Molecular target: Genome polyprotein (Dengue virus type 2 (strain 16681-PDK53)) (UniProt P29991)
Test: flavivirus cap methylation enzyme inhibition – biochemical, confirmation dose response, primary screen (AID 588689)
Conditions: Dengue-2 NS5 methyltransferase capping enzyme assay, at 25 µM, active compounds read high

Sequence of Genome polyprotein (Dengue virus type 2 (strain 16681-PDK53)) (P29991 whole entry, looked up): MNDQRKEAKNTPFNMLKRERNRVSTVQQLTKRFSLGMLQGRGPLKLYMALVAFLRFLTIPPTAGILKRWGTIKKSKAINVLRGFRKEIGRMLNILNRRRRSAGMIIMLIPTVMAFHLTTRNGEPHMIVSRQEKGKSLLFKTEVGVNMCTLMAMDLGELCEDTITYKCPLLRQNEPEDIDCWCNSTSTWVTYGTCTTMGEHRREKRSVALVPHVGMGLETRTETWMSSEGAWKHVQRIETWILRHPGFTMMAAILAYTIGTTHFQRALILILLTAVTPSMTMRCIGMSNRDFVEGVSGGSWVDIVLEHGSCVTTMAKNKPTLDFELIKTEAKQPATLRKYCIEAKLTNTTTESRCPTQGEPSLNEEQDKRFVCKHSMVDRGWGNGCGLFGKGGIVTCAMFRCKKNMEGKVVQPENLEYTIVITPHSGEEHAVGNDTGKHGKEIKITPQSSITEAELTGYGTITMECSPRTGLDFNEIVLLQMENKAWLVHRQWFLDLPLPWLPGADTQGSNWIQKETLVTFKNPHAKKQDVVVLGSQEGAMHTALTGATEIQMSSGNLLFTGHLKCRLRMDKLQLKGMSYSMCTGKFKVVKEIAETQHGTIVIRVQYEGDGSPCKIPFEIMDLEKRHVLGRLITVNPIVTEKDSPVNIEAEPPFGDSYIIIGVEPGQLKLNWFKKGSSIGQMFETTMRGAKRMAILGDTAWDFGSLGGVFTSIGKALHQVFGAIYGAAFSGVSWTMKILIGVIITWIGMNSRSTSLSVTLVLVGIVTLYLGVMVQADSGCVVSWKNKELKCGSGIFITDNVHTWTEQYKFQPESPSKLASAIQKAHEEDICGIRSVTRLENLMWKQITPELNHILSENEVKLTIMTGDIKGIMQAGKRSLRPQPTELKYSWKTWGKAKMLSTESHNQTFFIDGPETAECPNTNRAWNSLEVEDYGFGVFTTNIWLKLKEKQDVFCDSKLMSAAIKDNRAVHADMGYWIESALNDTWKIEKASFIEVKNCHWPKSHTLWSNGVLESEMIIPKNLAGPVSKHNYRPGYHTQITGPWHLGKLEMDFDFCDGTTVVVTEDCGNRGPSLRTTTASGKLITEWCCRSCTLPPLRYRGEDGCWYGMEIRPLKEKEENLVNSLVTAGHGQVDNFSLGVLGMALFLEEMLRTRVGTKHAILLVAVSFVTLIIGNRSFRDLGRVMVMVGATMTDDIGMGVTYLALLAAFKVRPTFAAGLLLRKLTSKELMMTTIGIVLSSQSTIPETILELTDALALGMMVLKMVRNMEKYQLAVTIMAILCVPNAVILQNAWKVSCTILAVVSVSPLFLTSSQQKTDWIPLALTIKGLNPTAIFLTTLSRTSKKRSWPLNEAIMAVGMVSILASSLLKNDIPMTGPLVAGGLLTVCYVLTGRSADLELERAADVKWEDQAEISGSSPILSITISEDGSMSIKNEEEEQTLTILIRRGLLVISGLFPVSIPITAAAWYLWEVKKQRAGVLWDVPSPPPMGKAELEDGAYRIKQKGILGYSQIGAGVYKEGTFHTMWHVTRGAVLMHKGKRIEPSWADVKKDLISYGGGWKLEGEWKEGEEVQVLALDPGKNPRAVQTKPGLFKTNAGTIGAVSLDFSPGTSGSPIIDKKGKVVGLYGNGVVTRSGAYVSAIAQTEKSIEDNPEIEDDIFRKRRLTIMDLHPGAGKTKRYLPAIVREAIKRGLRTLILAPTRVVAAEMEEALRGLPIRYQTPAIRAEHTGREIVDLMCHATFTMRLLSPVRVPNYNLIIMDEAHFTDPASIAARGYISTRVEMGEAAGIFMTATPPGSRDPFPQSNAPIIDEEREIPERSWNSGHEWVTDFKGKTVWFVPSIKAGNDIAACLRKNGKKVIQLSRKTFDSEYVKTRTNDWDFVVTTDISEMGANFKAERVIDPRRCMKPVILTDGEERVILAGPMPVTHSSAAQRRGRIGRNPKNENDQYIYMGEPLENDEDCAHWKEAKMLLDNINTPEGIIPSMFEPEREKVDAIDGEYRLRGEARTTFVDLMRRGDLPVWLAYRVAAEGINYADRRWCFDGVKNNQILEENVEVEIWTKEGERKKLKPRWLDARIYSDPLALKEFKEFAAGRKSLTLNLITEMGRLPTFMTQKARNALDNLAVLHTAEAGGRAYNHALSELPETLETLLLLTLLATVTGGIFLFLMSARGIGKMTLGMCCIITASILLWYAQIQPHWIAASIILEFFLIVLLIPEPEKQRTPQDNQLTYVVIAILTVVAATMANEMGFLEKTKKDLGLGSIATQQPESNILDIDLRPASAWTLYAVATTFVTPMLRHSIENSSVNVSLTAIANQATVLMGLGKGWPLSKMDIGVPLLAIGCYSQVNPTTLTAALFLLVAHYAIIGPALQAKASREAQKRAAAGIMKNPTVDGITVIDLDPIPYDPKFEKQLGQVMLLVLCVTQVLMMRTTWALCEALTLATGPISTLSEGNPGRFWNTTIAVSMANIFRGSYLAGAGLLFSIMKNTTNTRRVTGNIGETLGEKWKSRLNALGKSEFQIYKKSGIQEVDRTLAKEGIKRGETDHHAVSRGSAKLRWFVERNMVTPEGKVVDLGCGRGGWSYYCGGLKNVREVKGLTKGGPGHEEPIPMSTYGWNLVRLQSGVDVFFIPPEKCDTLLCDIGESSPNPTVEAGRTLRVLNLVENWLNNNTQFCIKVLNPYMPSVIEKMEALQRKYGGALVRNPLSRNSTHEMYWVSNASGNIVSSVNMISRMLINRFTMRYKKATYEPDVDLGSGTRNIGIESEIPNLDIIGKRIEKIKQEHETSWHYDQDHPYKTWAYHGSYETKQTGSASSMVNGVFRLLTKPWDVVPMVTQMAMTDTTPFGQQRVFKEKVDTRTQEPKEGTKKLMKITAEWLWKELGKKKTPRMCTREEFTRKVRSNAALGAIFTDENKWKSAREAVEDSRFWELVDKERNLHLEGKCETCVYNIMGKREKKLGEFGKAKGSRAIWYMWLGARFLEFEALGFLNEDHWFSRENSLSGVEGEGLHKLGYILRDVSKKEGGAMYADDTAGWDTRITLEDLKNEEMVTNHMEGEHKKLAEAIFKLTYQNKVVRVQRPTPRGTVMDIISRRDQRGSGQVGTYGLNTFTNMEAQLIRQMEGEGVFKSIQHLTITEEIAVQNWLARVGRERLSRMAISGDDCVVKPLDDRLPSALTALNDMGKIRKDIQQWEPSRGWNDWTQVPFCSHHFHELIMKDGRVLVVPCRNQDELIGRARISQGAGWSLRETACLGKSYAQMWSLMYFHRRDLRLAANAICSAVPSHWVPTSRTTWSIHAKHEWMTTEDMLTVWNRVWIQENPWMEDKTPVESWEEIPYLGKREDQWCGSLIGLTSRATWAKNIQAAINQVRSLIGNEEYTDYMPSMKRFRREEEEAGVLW

Row | Compound | inhibition
1 | COc1ccc(NS(=O)(=O)c2cc(NC(=O)c3cccc(OCc4c(C)noc4C)c3)ccc2OC)cc1 | -4.53% (inactive)
2 | Clc1ccc(Oc2nc(Oc3ccc(Cl)cc3)nc(N3CCOCC3)n2)cc1 | 5.62% (inactive)
3 | CC(NC(=O)C12CC3CC(CC(C3)C1)C2)C(=O)N/N=C/C1=C(N2CCOCC2)C(=C\c2ccccc2)/CC1 (stereo not given) | -2.59% (inactive)
4 | CN(CCO)C(=O)c1cccc2c1-c1ccccc1C2=O | 2.07% (inactive)
5 | CN(C)c1cccc2c1C(=O)c1ccccc1C2=O | 2.91% (inactive)
6 | Cc1nnc(NC(=O)CSc2nnc(CCNC(=O)c3ccccc3F)n2C)s1 | -9.78% (inactive)
7 | Cc1oc2c(O)c(O)ccc2c(=O)c1-c1ccccc1 | 1.39% (inactive)
8 | O=C(O)c1cccc(O)c1O | 2.93% (inactive)
9 | Cc1cc(=O)oc2c(O)c(O)ccc12 | 0.73% (inactive)
10 | O=C1c2ccccc2C(=O)c2c1ccc(O)c2O | 0% (inactive)
11 | CC(C)(Oc1ccc(Cl)cc1)C(=O)Nc1ccc2oc(-c3ccncc3)nc2c1 | 2.08% (inactive)
12 | COc1cc(C)c(S(=O)(=O)NCc2ccc3c(c2)OCO3)cc1C | -1.39% (inactive)
13 | Cc1nn(-c2ccccc2)nc1CNC(=O)C(C)Cc1ccccc1 (stereo not given) | -2.38% (inactive)
14 | O=C(C1=C[C@H](C2CCCCC2)C[C@H](OCc2ccc(CO)cc2)O1)N1CCOCC1 | -6.54% (inactive)
15 | CSC[C@H](NC(=O)Cc1c(C)c2cc3c(C)c(C)oc3cc2oc1=O)C(=O)N[C@@H](Cc1ccccc1)C(=O)O | 1.4% (inactive)
16 | CCCCC(NC(=O)Cc1c(C)c2cc3c(C)c(C)oc3c(C)c2oc1=O)C(=O)O (stereo not given) | 1.31% (inactive)
17 | Cc1c(CC(=O)N[C@@H](C)C(=O)O)c(=O)oc2c(C)c3occ(-c4ccccc4)c3cc12 | -0.65% (inactive)
18 | CCCC(NC(=O)Cc1c(C)c2cc3c(C)c(C)oc3c(C)c2oc1=O)C(=O)N[C@@H](Cc1ccccc1)C(=O)O (stereo not given in full) | 1.45% (inactive)
19 | CCCOc1ccc(NC(=O)CC2C(=O)N(CC)C(=S)N2Cc2cccs2)cc1 (stereo not given) | -2.45% (inactive)
20 | C/C(=C\c1cccc(Cl)c1)C(=O)c1c(C)cc(C)[nH]c1=O | 0.68% (inactive)
21 | COc1ccc(S(=O)(=O)N2CCN(c3ccccc3)CC2)cc1 | -2.22% (inactive)
22 | Cc1cccc(N2CCN(c3nc(C)cc(C)c3C#N)CC2C)c1 (stereo not given) | -4.66% (inactive)
23 | O=C(O)C(c1ccccc1)N1C(=O)/C(=C\c2ccc(-c3ccccc3Cl)o2)SC1=S (stereo not given) | 12.4% (inactive)
24 | COc1cccc(/C=C2\SC(=S)N(c3cccnc3)C2=O)c1OC | 6.89% (inactive)
25 | CCOc1ccc(/C=C2\SC(=S)N(C(C(=O)O)c3ccccc3)C2=O)cc1OC (stereo not given) | 16.8% (inactive)
26 | COc1cccc(/C=C2\SC(=S)N(N3CCOCC3)C2=O)c1OC | -5.48% (inactive)
27 | O=C1/C(=C/c2cccs2)SC(=S)N1c1ccccc1 | -4.85% (inactive)
28 | COc1ccc(OC)c(/C=C2\SC(=S)N(C(C(=O)O)c3ccccc3)C2=O)c1 (stereo not given) | -26.1% (inactive)
29 | CCOc1ccc(/C=C2/SC(=S)N(C(C(=O)O)c3ccccc3)C2=O)cc1OCC (stereo not given) | 22.1% (inactive)
30 | COc1ccc(/C=C2\SC(=S)N(C(C(=O)O)c3ccccc3)C2=O)c(OC)c1 (stereo not given) | -11.9% (inactive)
